DNMT1 block: DNMT1 (human) enzyme inhibition | DNMT1 molecular beacon, Hinp1I cleavage, fluorescence | inhibition (reported as % activation of signal), % at 10 µM | 0.83% of 360,000 active | AID 588458; in the data active = inhibition above about 50%
MBD2 inh: inhibitors of human MBD2 binding to methylated oligonucleotide. TR-FRET. inhibition, % at 4.4 µM. 0.31% of 370,000 active; in the data active = inhibition above about 13%
PG9 binder: small molecules binding HIV-1 gp120 antibody PG9 | 0.43% of 360,000 active | TR-FRET gp120-PG9 antibody binding | AID 624416 | inhibition, % at 6.7 µM; in the data active = inhibition above about 8.5%
rCAG binder-1: r(CAG) repeat RNA binding; TO-PRO-1 dye displacement fluorescence; inhibition, % at 3 µM; 1.3% of 370,000 active;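 active = inhibition above the plate cutoff, the mean of all test compounds on that plate plus 3 SD, cut at about 35% in these data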;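 note: 0% = DMSO alone and 100% = 100 µM mitoxantrone as full dye displacement; higher means more dye released from RNA so lower well fluorescence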
UHRF1 binding: UHRF1 methyl-DNA binding inhibition | Q96T88 | UHRF1 binding to methylated oligo, TR-FRET | inhibition, % at 4.4 µM | 0.75% of 370,000 active | AID 687016; in the data active = inhibition above about 21%;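 note: UHRF1 SRA domain binding a hemimethylated CpG hairpin DNA probe; 0% = median of test compound wells and 100% = reference inhibitor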
LEDGF integ inh: blocks HIV-1 LEDGF/p75-dependent DNA integration. inhibition, % at 3.7 µM. TR-FRET IN-LEDGF/p75 DNA integration, Eu/Cy5. 0.64% of 370,000 active. AID 743269;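 active = inhibition above the screen-wide mean plus 3 SD, cut at about 13% in these data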;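 note: signal is the Cy5 over europium emission ratio at 671 and 618 nm; 0% = plate median of compound wells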
rCAG binder conf: r(CAG) RNA repeat binding, confirmation; TO-PRO-1 dye displacement fluorescence; 70% of 4,300 active; shares compounds with rCAG binder-1; inhibition, % at 3 µM;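 active = inhibition above a per-plate cutoff, the mean inhibition of sample wells plus 3 SD, cut at about 35% in these data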;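 note: loss of TO-PRO-1 fluorescence as compound displaces dye from 1x1 AA loop RNA; 0% = DMSO only wells and 100% = 100 µM mitoxantrone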
dCAG dye counter: counter-screen for rCAG RNA binders: DNA CAG dye complex inhibitors; shares compounds with rCAG binder-1; d(CAG) DNA oligo TO-PRO-1 dye displacement, fluorescence; inhibition, % at 3 µM; 94% of 4,300 active; AID 652068;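 active = inhibition above its plate's cutoff, the mean test-well inhibition plus 3 SD, cut at about 4.8% in these data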;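 note: 0% = DNA dye mix with DMSO and 100% = 100 µM mitoxantrone; hits displace the dye from DNA and so lower well fluorescence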
dCAG dye DR: disrupts DNA CAG TO-PRO-1 complex in dose response; shares compounds with rCAG binder-1; DNA CAG/GTC duplex TO-PRO-1 dye displacement fluorescence; IC50, µM; 20% of 250 active; AID 686960; in the data active = IC50 below about 10 µM
dCAG TOPRO ctr: inhibits DNA CAG/GTC TO-PRO-1 complex, rCAG binder counter-screen | 80% of 30 active | d(CAG) DNA duplex TO-PRO-1 dye displacement, fluorescence | shares compounds with rCAG binder-1 | AID 720649 | IC50, µM
rCAG binder-2: r(CAG) repeat RNA binding, TO-PRO-1 displacement. IC50, µM. 100% of 30 active. AID 720651. shares compounds with rCAG binder-1. r(CAG) RNA TO-PRO-1 dye displacement, fluorescence
* marks the source's active call; other numbers are inactive results; i = inactive; . = no result shown. This is a sample that favours compounds with a hit; in the whole collection about 3.5% have one here. Unless noted, the rule behind the calls is not given here.

SMILES	DNMT1 block	MBD2 inh	PG9 binder	rCAG binder-1	UHRF1 binding	LEDGF integ inh	rCAG binder conf	dCAG dye counter	others
CCC(C)[C@H](Nc1nc(-c2ccccc2)nc2c1oc1ccccc12)C(=O)O (some centres not stated)	2	-3	-1	74*	2	5	70*	32*	dCAG dye DR=i
N=c1c(C(=O)NCc2ccco2)cc2c(=O)n3ccccc3nc2n1CCc1ccccc1	27	-4	4	17	-13	4	.	.
CCOC(=O)N1CCN(c2nc3ccc(C)cc3n3cnnc23)CC1	-2	-1	0	-1	16	1	.	.
CSc1nsc2nc(=O)c(/C=C3\C(C)=Nc4ccc(C)cc43)c(N)n12	-4	3	0	66*	-3	-3	46*	12*
c1cc(CNCC2CCCO2)ccn1 (configuration not stated)	2	2	-2	1	4	2	.	.
CC12CCC3c4ccc(O)cc4CCC3C1CCC2=O (configuration not stated)	0	1	-1	2	1	-1	.	.
COc1cc(C(=O)Nc2c(C(=O)O)[nH]c3ccccc23)cc(OC)c1OC	1	2	-3	26	0	-7	.	.
O=C(O)c1cccc(N/N=C/C2=C(Cl)c3cc(Cl)ccc3SC2)c1	-3	-2	-1	35*	4	4	80*	50*
O=C(Nc1ccc2c(c1)OCCO2)C(C1CC1)n1c(=O)c(-c2ccco2)nc2ccccc21 (configuration not stated)	.	2	0	18	-2	-2	.	.
CCN(CC)S(=O)(=O)c1ccc(NC(=O)COC(=O)c2cc(S(=O)(=O)Nc3ccc(OC)cc3)ccc2O)cc1	-6	1	-1	36*	-2	3	61*	26*
O=C(O)/C(=C\c1ccc(Br)cc1)c1ccc(S(=O)(=O)N2CCCCC2)s1	15	-5	0	47*	-2	4	67*	25*	dCAG dye DR=i;dCAG TOPRO ctr=8.3*;rCAG binder-2=2.8*
COc1cc(OC)cc(-c2c(C#Cc3ccsc3)c3cc(-c4ccc5[nH]ccc5c4)ccc3n2C)c1	-12	2	1	37*	1	1	33	22*
CCC(Sc1nc(-c2ccccc2)c(C#N)c(=O)[nH]1)C(=O)Nc1nnc(C)s1 (configuration not stated)	9	-4	4	44*	1	1	43*	12*
COc1ccc(-c2cc(C(=O)Nc3ccc(S(=O)(=O)Nc4ncccn4)cc3)c3ccccc3n2)cc1	-1	3	-1	58*	1	-1	56*	22*
O=C(Nc1ccc(N2C(=O)C3C4C=CC(C4)C3C2=O)cc1)Nc1nnc(C(F)(F)F)s1 (configuration not stated)	-5	1	2	55*	-1	-1	40*	16*
C=C1C(=O)C23CCC4C(C)(C(=O)OC)CCCC4(C)C2CCC1(O)C3 (configuration not stated)	1	-1	4	2	3	-2	.	.
Cc1[nH]n(-c2ccccc2)c(=O)c1C=Nc1ccc(S(=O)(=O)Nc2nccs2)cc1	-1	-1	-2	43*	-7	-2	41*	13*
O=C(NCc1ccc(OC(F)(F)F)cc1)C1CC(c2ccccc2C(F)(F)F)=NO1 (configuration not stated)	4	0	2	-2	0	0	.	.
O=C(CCCN1C(=O)/C(=C/c2cccs2)SC1=S)Nc1ccccn1	-4	-5	2	1	7	-7	.	.
CCOC(=O)Cc1csc(NS(=O)(=O)c2ccc3c4c(cccc24)C(=O)N3CC)n1	1	-3	0	56*	1	-2	47*	13*
Cc1ccc(Sc2ccc(S(=O)(=O)Nc3ccc(CC(=O)O)cc3)cc2)cc1C	0	-3	3	52*	2	5	44*	14*
O=C(Nc1cccc(Br)c1)c1ccc2nc(N3C(=O)CCC3=O)sc2c1	-18	1	1	44*	2	1	27	9.7*
Cc1nc(SC(C)C(=O)Nc2cccc(C(F)(F)F)c2)c2c(C)c(C(=O)O)sc2n1 (configuration not stated)	2	-5	1	37*	2	7	60*	21*
CCNC(=S)NNC(=O)c1cc(-c2ccc(OCC)cc2)nc2ccccc12	-5	1	1	43*	-4	-11	48*	16*
COc1ccc(-c2cc(C(=O)NNC(=S)NC(=O)c3c(-c4ccccc4)noc3C)[nH]n2)cc1	-1	1	0	70*	22*	-11	75*	33*	dCAG dye DR=i;dCAG TOPRO ctr=i;rCAG binder-2=0.99*
SMILES	DNMT1 block	MBD2 inh	PG9 binder	rCAG binder-1	UHRF1 binding	LEDGF integ inh	rCAG binder conf	dCAG dye counter	others
O=C(Nc1ccc(Cl)cc1)Nc1ccc(S(=O)(=O)Nc2ncccn2)cc1	1	-6	2	13	-1	-2	.	.
COc1cccc2cc(C(=O)C3=C(O)C(=O)N(CCN4CCOCC4)C3c3ccc(Cl)cc3)oc12 (configuration not stated)	-2	-2	1	27	-3	-1	.	.
COc1cccc(/C=C2/C(=O)NN(c3ccccc3)C2=O)c1	-4	-5	-1	16	-1	4	.	.
CC(=O)Nc1ccc(NC(=O)CSC2=NS(=O)(=O)c3cc(F)ccc3N2)cc1	1	-1	-1	19	-1	1	.	.
O=c1[nH]n2c(=O)c3c([nH]c2c1N=Nc1cccc(C(F)(F)F)c1)CCCC3	5	-12	-4	99*	-9	-1	76*	42*
O=C(Nc1ccc(Cl)cc1)Nc1nc(-c2ccccc2)cs1	17	-3	0	13	-2	4	.	.
COc1ccc2nc(N3C(=O)C(O)=C(C(=O)c4ccco4)C3c3ccc(OC)c(OC)c3)sc2c1 (configuration not stated)	-5	5	0	56*	-1	-2	69*	25*	dCAG dye DR=i
c1ccc(-c2csc(NC3=NCCCCC3)n2)cc1	0	5	-3	-1	3	2	.	.
COC(=O)C1CN(Cc2ccc(C)cc2)CCS(=O)(=O)N1Cc1cn(Cc2ccccc2)nn1 (configuration not stated)	.	-3	.	-2	11	8	.	.
Cn1cccc1/C=C1/SC(=S)N(CC(=O)O)C1=O	3	-19	-5	0	-18	0	.	.
Cc1cccc(-n2nc(C)c3c(C(=O)O)cc(-c4cccs4)nc32)c1	-1	3	3	81*	-2	-1	74*	34*	dCAG dye DR=6.3*;dCAG TOPRO ctr=1.4*;rCAG binder-2=0.58*

Source: PubChem (several laboratories)
